Measured values from PubChem BioAssay (NCI).
“And” between values parts separate entries of the source, which are not always exact repeats. Identical values can stand only once. About 83,000 compounds went through this panel and 20% of them were active in at least one assay; those are over-represented in the sample as a whole.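 Each cell line was grown in a 96-well plate and treated with one concentration of compound for 48 hours. Values below 10 were considered active.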 A number with no mark means an inactive call. The source made the active and inactive calls.

Columns and labels:
Experiment in all cases: NCI-60 one-dose screen, 48 h (100 = growth as untreated, 0 = no growth, -100 = all killed)
Details in all cases: 10 µM unless noted
HCT-15 colon = test system: HCT-15 colon
HT29 colon = test system: HT29 colon
SNB-75 CNS = test system: SNB-75 CNS
SNB-19 CNS = test system: SNB-19 CNS
U251 CNS = test system: U251 CNS
PC-3 prostate = test system: PC-3 prostate
SK-MEL-5 melanoma = test system: SK-MEL-5 melanoma
UACC-62 melanoma = test system: UACC-62 melanoma
LOX IMVI melanoma = test system: LOX IMVI melanoma
SK-MEL-28 melanoma = test system: SK-MEL-28 melanoma
SK-MEL-2 melanoma = test system: SK-MEL-2 melanoma
EKVX NSCLC = test system: EKVX NSCLC
SN12C renal = test system: SN12C renal
UO-31 renal = test system: UO-31 renal
TK-10 renal = test system: TK-10 renal
CAKI-1 renal = test system: CAKI-1 renal
A498 renal = test system: A498 renal
HL-60(TB) leukemia = test system: HL-60(TB) leukemia
CCRF-CEM leukemia = test system: CCRF-CEM leukemia
ACHN renal = test system: ACHN renal

Row | SMILES | growth (HCT-15 colon) | growth (HT29 colon) | growth (SNB-75 CNS) | growth (SNB-19 CNS) | growth (U251 CNS) | growth (PC-3 prostate) | growth (SK-MEL-5 melanoma) | growth (UACC-62 melanoma) | growth (LOX IMVI melanoma) | growth (SK-MEL-28 melanoma) | growth (SK-MEL-2 melanoma) | growth (EKVX NSCLC) | growth (SN12C renal) | growth (UO-31 renal) | growth (TK-10 renal) | growth (CAKI-1 renal) | growth (A498 renal) | growth (HL-60(TB) leukemia) | growth (CCRF-CEM leukemia) | growth (ACHN renal)
1 | Cc1nnc([S-])o1.[Au+].c1ccc([PH+](c2ccccc2)c2ccccc2)cc1 | 8.98% (active) | 61.1% | 29.3% | 29.2% | 10.1% | 57.7% | 26.7% | 21.3% | 13.2% | 32.8% | 47.9% | 87.3% | 40.8% | 55.1% | 102% | 41.6% | 90.5% | 6.51% (active) | 11.1% | 
2 | O=C(CBr)OCCOC(=O)CBr | 72.4% | 92.5% | 91.2% | 104% | 87.4% | 84.1% | 99.3% | 81.4% | 37.1% | 79.5% | 103% | 101% | 58% | -92.4% (active) | 130% | 33.5% | 150% |  | -15.5% (active) | 
3 | c1ccc2c(c1)sc1ccccc12 | 103% | 99.8% | 85.3% | 98.4% | 99.3% | 84.7% | 91.1% | 100% | 93.9% | 105% | 113% | 93.6% | 98.4% | 79.2% |  | 84.4% | 113% |  | 103% | 89.6%
4 | O=C(O)c1ccccc1N(CCO)CCCl | 87% | 115% | 81.3% | 98.8% | 94.5% | 87.6% | 101% | 94% | 86.6% | 100% | 116% | 118% | 98.3% | 88.2% |  | 112% | 100% | 53.8% | -3.53% (active) | 95%
5 | O=C(O)c1cc([N+](=O)[O-])cc([N+](=O)[O-])c1 | 109% | 96.6% | 86.8% | 105% | 91.8% | 84.6% | 98% | 105% | 97% | 106% | 87.1% | 104% | 97.5% | 92% |  | 93.8% | 92.6% |  | 80.6% | 105%
6 | CCOC(=O)P(=O)(OCC)OCC | 101% | 102% | 115% | 97.9% | 109% | 92.5% | 107% | 96.9% | 91.6% | 106% | 113% | 124% | 101% | 92.3% |  | 119% | 102% | 113% | 118% | 105%
7 | CCC1(CCSC#N)C(=O)NC(=O)NC1=O | 99.6% | 100% | 97.1% | 101% | 93.9% | 92.5% | 100% | 104% | 101% | 110% | 109% | 93.2% | 104% | 87% | 86.5% | 98.7% | 90.9% | 98.3% | 103% | 
8 | O=C1NC(=O)C(=C/C=C/c2ccccc2)C(=O)N1 | 8.86% (active) | -71.6% (active) | 24.3% | 53.8% | 7.65% (active) | 27.7% | 80.9% | -11.9% (active) | -64.4% (active) | -34.7% (active) | 74.2% | 84.1% | -10.6% (active) | -64.3% (active) |  | -12.7% (active) | 106% | -5.93% (active) | -7.03% (active) | 2.5% (active)
9 | CC(C)COC(=O)Cc1ccccc1 | 109% | 101% | 99.9% | 109% | 101% | 97.6% | 98.7% | 107% | 101% | 112% | 113% | 109% | 94.2% | 102% |  | 101% | 81.1% | 109% | 95.3% | 
10 | COC(=O)C12C3C4C1C1C2C3C41NC(=O)c1csc([C@@H](C[C@H](C(C)C)N(C)C(=O)[C@@H](NC(=O)[C@H]2CCCCN2C)C2CC2)OC(C)=O)n1 (stereo not given in full) | 12.6% | -16.7% (active) | 45.3% | 39.7% | 10.8% | 23.5% | -14.7% (active) | 48% | 16.3% | 57.8% | 19.1% | 60.2% | 31.1% | 45.6% |  | 38.1% | -3.52% (active) | -37.4% (active) | 16.5% | 36.4%
11 | CC[C@H](C)[C@H](NC(=O)[C@H]1CCCCN1C)C(=O)N(C)[C@H](CCc1nc(C(=O)N[C@@H](Cc2ccccc2)C[C@H](C)C(=O)O)cs1)C(C)C | 27.3% | -3.57% (active) | 28.3% | 39.5% | 7.98% (active) | 29.1% | 5.59% (active) | 52.2% | 15.2% | 59.4% | 32.3% | 47.7% | 46.8% | 49% |  | 51.2% | -7.5% (active) | -34.5% (active) | 14.9% | 47%
12 | CC(C)c1cccc(C(C)C)c1O | 99.1% and 107% | 99.4% and 102% | 109% and 81.4% | 123% and 94% | 97.2% and 99.7% | 99.7% and 93.8% | 110% | 118% and 92.1% | 96.9% and 105% | 115% and 104% | 113% | 101% and 94.5% | 108% and 104% | 88% |  | 95.1% and 88.4% | 112% and 113% | 97.9% and 85.9% | 107% and 90.6% | 104% and 105%
13 | COc1ccc2c(c1)c(-c1nc(-c3c[nH]c4ncccc34)cs1)cn2CCCCN1CCOCC1 | -31.7% (active) | -84.4% (active) | 40.1% | 52.4% | 4.84% (active) | 30.1% | 26% | 20.4% | -34.7% (active) | -90.3% (active) | 69% | 68.4% | 61.9% | 22.8% | 64.4% | 37.5% | 92.3% | 7.66% (active) | -8.39% (active) | 
14 | CC(=O)C(N)Cc1ccccc1 (stereo not given) | 103% | 103% | 86.7% | 99.3% | 84.2% | 83.6% | 107% | 92.6% | 95.1% | 114% | 107% | 100% | 95.7% | 96.3% |  | 96.2% |  |  | 84.4% | 99.7%
